Screening data: PubChem, several laboratories
Shown is part of a subset that was picked to be rich in hits.
GluA2 TARP mod: modulators of GluA2-stargazin AMPA receptor complexes, primary screen, cell-based, membrane potential dye. Voltage-dependent calcium channel gamma-2 subunit (Mus musculus) + Glutamate receptor 2 …. HEK293 GluA2+stargazin, membrane potential dye (FDSS), glutamate EC50; hits were called plate by plate, in both directions. calls only at 30 µM. 40,000 tested, 3.5% active. AID 1259245, 2017;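 active = any of four per-well response measures lying three or more SD from its plate-wide compound average, in either direction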
Target sequence (O88602 whole entry, looked up): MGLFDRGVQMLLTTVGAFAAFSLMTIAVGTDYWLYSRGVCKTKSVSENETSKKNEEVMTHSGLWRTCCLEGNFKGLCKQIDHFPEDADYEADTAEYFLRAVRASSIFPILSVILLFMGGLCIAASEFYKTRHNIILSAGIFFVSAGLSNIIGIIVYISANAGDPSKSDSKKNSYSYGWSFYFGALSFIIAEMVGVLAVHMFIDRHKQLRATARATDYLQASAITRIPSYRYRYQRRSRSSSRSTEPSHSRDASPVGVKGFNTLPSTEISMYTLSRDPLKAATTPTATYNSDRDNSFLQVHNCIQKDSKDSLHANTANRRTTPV
Target sequence (P19491 whole entry, looked up): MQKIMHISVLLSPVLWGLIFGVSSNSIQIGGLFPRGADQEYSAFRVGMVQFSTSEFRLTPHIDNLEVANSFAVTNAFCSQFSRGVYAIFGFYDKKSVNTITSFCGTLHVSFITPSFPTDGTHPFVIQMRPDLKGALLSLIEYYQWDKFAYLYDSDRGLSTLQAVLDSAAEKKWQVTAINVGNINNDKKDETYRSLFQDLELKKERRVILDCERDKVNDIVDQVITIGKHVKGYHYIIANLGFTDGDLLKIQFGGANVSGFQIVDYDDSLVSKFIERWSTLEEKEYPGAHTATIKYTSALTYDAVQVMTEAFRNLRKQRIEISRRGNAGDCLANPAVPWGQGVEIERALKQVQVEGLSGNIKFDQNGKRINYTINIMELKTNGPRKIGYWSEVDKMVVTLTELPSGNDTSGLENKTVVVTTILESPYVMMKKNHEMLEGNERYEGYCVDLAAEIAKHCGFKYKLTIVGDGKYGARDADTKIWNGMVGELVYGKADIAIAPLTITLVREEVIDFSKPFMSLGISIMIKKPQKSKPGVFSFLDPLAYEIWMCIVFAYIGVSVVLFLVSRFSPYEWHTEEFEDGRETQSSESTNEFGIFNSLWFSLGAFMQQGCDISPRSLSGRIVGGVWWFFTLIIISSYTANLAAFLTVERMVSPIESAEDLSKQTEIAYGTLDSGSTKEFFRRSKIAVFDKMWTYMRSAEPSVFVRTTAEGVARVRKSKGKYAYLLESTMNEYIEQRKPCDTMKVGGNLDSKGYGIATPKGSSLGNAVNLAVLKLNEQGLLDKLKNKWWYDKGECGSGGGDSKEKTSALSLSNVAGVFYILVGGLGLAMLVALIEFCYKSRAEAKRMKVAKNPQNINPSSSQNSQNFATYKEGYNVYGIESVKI
GIRK2 act: activators of NPY4-receptor-primed GIRK2 channels, summary, cell-based, HEK293, thallium flux. G protein-activated inward rectifier potassium channel 2 (Homo sapiens), P48051. HEK293 GIRK2/NPY4 cells, thallium flux fluorescence. activation (% efficacy), % for hits at 37.5 µM. 34,000 tested, under 10 active;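 active = primary screen hit, no activity in plain HEK293 cells, and in GIRK2-only cells above 5% efficacy rising with concentration; inactive = the rest, including fluorescent compounds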;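 also: efficacy is normalized control-subtracted fluorescence 15 s after thallium addition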
Calls only; – = inactive; · = no result given; + = active, no number.

SMILES | GluA2 TARP mod | GIRK2 act
COCCNC(=O)Cc1csc(SCC(=O)c2ccc3c(c2)OCO3)n1 | · | –
CSc1ccccc1NC(=O)c1ccc(=O)n(Cc2ccccc2Cl)c1 | + | –
Cc1cc(C)c2c(n1)sc1c(N3CCN(CCO)CC3)ncnc12 | + | –
COc1ccc2sc(N(CCN3CCOCC3)C(=O)c3cccc(F)c3)nc2c1 | – | –
Cc1ccc(-n2ccnc2N2CCN(C(=O)c3ccc(C)c(C)c3)CC2)cc1 | + | –
CC(=O)Nc1cccc(NC(=O)CCc2sc(C)nc2-c2cccs2)c1 | – | –
CN(C)c1ccc(N2CCN(C(=O)c3ccc(S(N)(=O)=O)cc3)CC2)nn1 | + | –
CN(C)C(CNC(=O)Cc1ccc(F)cc1)c1ccc(F)cc1 (configuration not stated) | – | ·
CC(C)CNC(=O)C(=O)NCCN1CCN(c2ccc(Cl)cc2)CC1 | – | –
CSc1nn(CC(=O)Nc2cccc(C)c2C)c(N)c1S(C)(=O)=O | + | –
COc1cc([N+](=O)[O-])ccc1NC(=O)c1ccc(=O)n(Cc2ccccc2Cl)c1 | – | –
CCN1CCc2c(sc(NC(=O)c3ccccc3)c2-c2nc3ccccc3s2)C1 | – | ·
Cn1cccc1C(CNC(=O)C(=O)Nc1ccccc1F)N1CCc2ccccc2C1 (configuration not stated) | – | –
CCOc1ccc(C2NC(=O)NC(O)(C(F)(F)F)C2C(=O)c2ccccc2)cc1OC (configuration not stated) | – | ·
O=C(NCc1cccs1)Nc1ccc(Cl)c(N2CCCS2(=O)=O)c1 | – | –
COc1ccc(S(=O)(=O)N2CCCc3cc(NC(=O)C(C)(C)C)ccc32)cc1 | + | ·
CCS(=O)(=O)N1CCCc2cc(NC(=O)Nc3cc(Cl)ccc3OC)ccc21 | + | –
Cc1ccc(-c2ccc(=O)n(CCCC(=O)N3c4ccccc4CC3C)n2)cc1 (configuration not stated) | + | –
Cc1ccc(-c2ccc(=O)n(CCCNC(=O)c3ccc(F)cc3F)n2)cc1 | – | –
CC(C)S(=O)(=O)c1ccc(CC(=O)N2CCC(c3ccsc3)CC2)cc1 | + | –
Cc1ccc(C)c(S(=O)(=O)N2CCCN(CCn3cccn3)CC2)c1 | – | –
COc1ccc(C(=O)N(CCCn2ccnc2)c2nc3c(F)cccc3s2)cc1OC | – | –
COc1ccc(CCS(=O)(=O)Nc2ccc3c(c2)N(C(=O)C(C)(C)C)CC3)cc1 | + | –
COc1ccc(C(=O)Nc2nnc(-c3cc(C)n(C)n3)o2)cc1OC | + | –
COc1cccc2cc(-c3nnc(NC(=O)c4ccccc4)o3)oc12 | – | ·
SMILES | GluA2 TARP mod | GIRK2 act
CCn1c(C2CC(=O)N(Cc3ccccc3)C2)nc2ccccc21 (configuration not stated) | – | ·
Cc1ccc(S(=O)(=O)N2CCC(C(=O)Nc3sc(C)c(C)c3C#N)CC2)cc1 | – | –
CC(C)n1c(=O)c2nscc2n(CC(=O)Nc2ccc3c(c2)OCCO3)c1=O | – | –
COc1ccc(-c2nnc(NC(=O)CCc3ccccc3)o2)cc1OC | – | –
CC1(C)N=C(SCC(=O)Nc2ccc(F)cc2F)C(c2ccccc2)=N1 | – | –
CN1CCc2c(sc(NC(=O)c3ccc(C#N)cc3)c2-c2nc3ccccc3s2)C1 | – | ·
O=S(=O)(NCC(O)(c1ccccc1)C(F)(F)F)c1ccc(F)c(Cl)c1 (configuration not stated) | – | –
O=C1CCCCN1c1ccc(NS(=O)(=O)c2cccs2)cc1 | – | –
O=C(NCC1(O)CCc2ccccc21)Nc1ccc2c(c1)OCO2 (configuration not stated) | – | –
C=CCn1c(SCC(=O)NCc2ccco2)nc2scc(-c3ccccc3Cl)c2c1=O | + | –
O=S(=O)(c1cccs1)N1CCN(c2ccc(N3CCCC3)nn2)CC1 | + | –
CC(C)C(=O)Nc1ccc(S(=O)(=O)NCC2(c3cccs3)CCCC2)cc1 | · | –
COc1ccc(-c2nnc3ccc(OCCNC(=O)Nc4ccc(Cl)cc4)nn23)cc1 | – | –
Cc1ccnc(Nc2ccc(NCCNS(=O)(=O)c3ccc(F)cc3)nn2)c1 | + | –
